hNpr1 antagonist – human Npr1 receptor antagonism; HEK293 hNpr1 GloSensor cGMP, ANP-stimulated luminescence; Potency, µM (titrated, usually from 46.3 µM), for inactives: top-dose activity change, negative = inhibition, most hits filed as inhibitors; 76,000 compounds, 1.6% hits; AID 1347048; P16066; calls by dose curve; also: nearly all actives have a fitted effect of over 60% in size
Target sequence (P16066 whole entry, looked up): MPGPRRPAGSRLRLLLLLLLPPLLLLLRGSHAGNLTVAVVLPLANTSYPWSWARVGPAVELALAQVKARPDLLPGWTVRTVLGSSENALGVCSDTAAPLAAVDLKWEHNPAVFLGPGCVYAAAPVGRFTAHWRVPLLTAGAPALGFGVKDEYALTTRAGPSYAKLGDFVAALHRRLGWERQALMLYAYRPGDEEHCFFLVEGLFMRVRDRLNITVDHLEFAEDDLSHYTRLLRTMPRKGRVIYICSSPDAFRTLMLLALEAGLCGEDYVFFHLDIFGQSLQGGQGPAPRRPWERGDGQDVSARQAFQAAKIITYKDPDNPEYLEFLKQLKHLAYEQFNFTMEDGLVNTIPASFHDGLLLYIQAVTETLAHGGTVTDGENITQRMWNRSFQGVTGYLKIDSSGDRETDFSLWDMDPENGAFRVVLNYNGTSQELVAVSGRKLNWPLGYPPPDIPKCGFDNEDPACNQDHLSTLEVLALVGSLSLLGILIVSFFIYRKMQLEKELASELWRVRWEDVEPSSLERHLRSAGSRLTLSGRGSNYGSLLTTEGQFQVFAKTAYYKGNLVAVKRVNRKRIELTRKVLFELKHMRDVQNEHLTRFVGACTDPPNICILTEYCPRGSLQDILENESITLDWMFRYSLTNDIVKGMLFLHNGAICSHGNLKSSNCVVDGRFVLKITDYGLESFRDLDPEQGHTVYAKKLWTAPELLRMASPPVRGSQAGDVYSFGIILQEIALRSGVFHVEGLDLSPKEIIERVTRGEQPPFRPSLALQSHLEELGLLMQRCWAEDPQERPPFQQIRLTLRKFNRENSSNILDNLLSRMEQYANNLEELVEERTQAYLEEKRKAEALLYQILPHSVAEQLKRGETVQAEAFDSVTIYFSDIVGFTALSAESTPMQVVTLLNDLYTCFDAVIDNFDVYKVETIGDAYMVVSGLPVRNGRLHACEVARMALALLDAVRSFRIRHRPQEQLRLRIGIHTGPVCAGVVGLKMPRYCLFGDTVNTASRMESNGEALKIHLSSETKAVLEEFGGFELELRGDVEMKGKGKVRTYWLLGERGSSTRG
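HEK293 cells stably expressing human Npr1 and cGMP GloSensor pGS-40F, loaded 2 h with 2% GloSensor reagent, given compound 30 min at room temperature. Luminescence read before and 20 min after 0.1 nM hNppA.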
HEK cytotox – cytotoxic compounds in HEK 293 cells; HEK 293 viability, ATP luminescence (CellTiter-Glo), 48-72 h; 94,000 compounds, 6.6% hits; Potency, µM (highest dose often 115 µM), without a hit: at the top dose activity change, negative = cytotoxicity, hits mostly inhibitors; also: nearly all actives have a fitted effect of over 60% in size
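HEK 293 seeded at 250 cells/well receive compound via pintool. After 48 or 72 hr at 37 degree Celsius, 5% CO2 and 95% humidity, CellTiter-Glo is dispensed and luminescence read following 10 min at room temperature.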
3T3 cytotox – cytotoxic compounds in NIH 3T3 cells; 94,000 compounds, 4.3% hits; NIH 3T3 viability, CellTiter-Glo ATP luminescence, 48-72 h; Potency, µM (series often up to 96.7 µM), without a hit: at the top dose activity change, negative = cytotoxicity, usual class: inhibitors; also: nearly all actives have a fitted effect of over 55% in size
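Luminescent ATP readout (CellTiter-Glo, 10 min RT) after 48 or 72 hr compound exposure of NIH 3T3 cells seeded at 400 cells/well in 1536-well format; quantitative HTS.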
FLuc inh – inhibitors of firefly (Photinus pyralis) luciferase. 76,000 compounds, 2.5% hits. P08659. Potency, µM (series often up to 115 µM), usual class: inhibitors. purified P. pyralis luciferase, luminescence, biochemical; also: nearly all actives have a fitted effect of over 65% in size
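FLuc 10nM, D-luciferin 10uM, ATP 10uM, Mg acetate 10mM, Tris acetate pH 7.5, Tween/BSA; cpd qHTS; enzyme added last; CCD luminescence.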
Active calls of the source: *; i = inactive; ? = inconclusive; nt = not tested or not shown; ! = a repeat was not active; [ ] = another dose, or the depositor's remark. Most compounds without a hit are left out; they make up all but 11% or so of the library. Unless noted, calls follow the shape of the dose curve; as a rule, active = well fitted curve in the direction sought with a large enough effect; inconclusive = small, poorly fitted or top-dose-only effect, or another doubt; inactive = no such curve, though single readings can be large; an effect the other way counts as inactive or inconclusive. % is scaled to controls: 0 for no effect and ±100 for the full control effect; potency is read from the fitted curve at half-maximal effect.

SMILES | hNpr1 antagonist | HEK cytotox | 3T3 cytotox | FLuc inh
Cc1ccc(-c2cn3c(n2)CO[C@@H](CNC2CCCC2)C3)cc1 | 3%[70.6 µM] | 100µM* | 100µM* | 63µM*
CC(C)C(=O)Nc1ccc(C2(C(=O)NCc3cccs3)CCCCC2)cc1 | 6% | ? | 32µM* | i
COc1ncccc1-c1cnc2[nH]cc(CC(=O)Nc3ccncc3)c2c1 | ? | 63µM* | 32µM* | i
O=C(NC1CCN(c2cc(-c3ccc(F)cc3)[nH]n2)C1)c1cccc(F)c1 (stereo not drawn) | -15% | 40µM* | ? | i
CC(=O)NC1(C)CCCN(Cc2ccc(Oc3ccccc3)cc2)C1 (stereo not drawn) | 1%[70.6 µM] | ? | ? | ?
COc1cccc(-c2ccc(C(=O)NCCNC(=O)c3ccccc3F)cc2)c1 | nt | 89µM*! | -28% | nt
c1ccc(CN2CCNc3cnc(-c4ccc(N5CCOCC5)cc4)cc3C2)cc1 | 28µM* | 50µM* | ? | 20µM*
CC(C)CN1C(=O)CO[C@H](c2ccc(NC(=O)c3ccccc3)cc2)[C@H]1CO | -24%[70.6 µM] | 100µM* | ? | i
O=C(Nc1nc2ccccc2s1)C1CC(=O)N(c2n[nH]c3cccc(F)c23)C1 (stereo not drawn) | -15% | 13µM* | 25µM* | i
CCO[C@H]1CN(C2CN(S(=O)(=O)c3ccc(C)cc3)C2)C[C@@H]1O | 5% | i | 2% | i
CCOCC1(C)COc2ccc(C(=O)Nc3cccc(OC)c3)cc2N1 (stereo not drawn) | -4%[70.6 µM] | ? | -30%[138 µM] | 20µM*
O=C(NC1CCCCCC1)c1cc(-c2ccc(Cl)cc2Cl)c2nncn2n1 | nt | 40µM* | ? | nt
O=C(c1ccc2oc(-c3ccncc3)nc2c1)N1CCCCC1 | nt | 40µM* | ? | nt
C=CCn1cc2c3c(cccc31)[C@H](CC(C)C)N[C@H](C(=O)NC1CCC1)C2 | -5%[70.6 µM] | 63µM* | ? | i
COc1cccc(N2CCN(C(=O)[C@H]3CCC[C@H]3NC(=O)c3cnc(C)cn3)CC2)c1 | 5% | -27% | -9% | i
NC(=O)c1cccc(-c2ccc3c(n2)CN(Cc2ccc(F)cc2)C(=O)CO3)c1 | ? | ? | ? | i
Cc1ccc(-c2cccc(CN3CCCC3C(=O)NCc3cccc(F)c3)c2)cc1Cl (stereo not drawn) | nt | 45µM* | ? | nt
CC(C)C(=O)N1CCC(CCOc2ccc(F)cc2)C1 (stereo not drawn) | 3% | ? | ? | i
O=C(CC1CCCN(c2cnn(CC3CC3)c(=O)c2)C1)NCCc1c[nH]c2ccccc12 (stereo not drawn) | -1% | 79µM* | ? | i
CCOc1ccccc1C(=O)NC1CCN(c2cc(-c3ccc(Cl)cc3)[nH]n2)C1 (stereo not drawn) | -23% | 35µM* | ? | i
O=C(CC1=C2CCCCC2NC1=O)NC1CC1 (stereo not drawn) | -3% | i | i | i
O=C(Nc1ccccc1)N1CCN(c2nccc(Nc3ccccc3Cl)n2)CC1 | nt | 50µM* | ? | nt
COc1cccc(OCC2CN(Cc3cccc(C(F)(F)F)c3)C(=O)c3c(ccnc3-c3ccc(OCC(=O)O)cc3)O2)c1OC (stereo not drawn) | 0% | 5% | ? | 45µM*
NC(=O)Cc1c[nH]c2ncc(-c3ccc(Cl)cc3)cc12 | -24%[70.6 µM] | ? | ? | 79µM*
COc1cc(NC(=O)NC[C@H]2O[C@@H](CO)[C@@H](O)[C@H]2N2CCCCC2)cc(OC)c1 | 3% | 4% | -2% | i
SMILES | hNpr1 antagonist | HEK cytotox | 3T3 cytotox | FLuc inh
O=c1[nH]c(C2CCCN(Cc3ccc(-c4ccccc4)cc3)C2)nc2ccc(F)cc12 (stereo not drawn) | ? | 32µM*! | ? | i
COc1cccc(N2C(=O)NC(=NC3CCCCC3)C23CCN(C(=O)c2ccccc2)C3)c1 (stereo not drawn) | -5% | ? | -6% | i
Clc1ccc(-c2cnc3n2C[C@H](CNCc2cccnc2)OC3)cc1 | -12%[70.6 µM] | ? | ? | i
CCC(=O)Nc1ccc(C2(C(=O)NC(C)C)CCC2)cc1 | 3% | -5% | -9% | i
CCOC(=O)C1CCN(C(=O)c2ccc3oc(-c4ccnc(Cl)c4)nc3c2)CC1 | nt | -13% | -16% | nt
O=S(=O)(c1ccccc1)c1nnn2c1nc(N1CCOCC1)c1ccccc12 | nt | i | i | nt
CCOC(=O)C1(Cc2cccc(OC)c2)CCCN(C(=O)COc2ccccc2)C1 (stereo not drawn) | -2% | ? | -13% | 35µM*
COc1ccc(CNC(=O)C2CCCN2Cc2ccc(-c3cccc(OC)c3)cc2)cc1 (stereo not drawn) | nt | 32µM* | 40µM* | nt
